Shown are actives, neighbours in structure and some others; about 2.7% of the full set was active somewhere.
CHT allo act – human CHT allosteric activation; Q9GZV3; CHT-expressing cells, membrane potential dye, choline EC20; stronger effect = higher value; LV-AA mutant CHT in HEK293 cells; B-score at 10 µM; 310,000 compounds, 0.49% hits; AID 488977;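 active = initial fluorescence not abnormally high and integrated response B-score, plate-corrected, over 3 SD above library mean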
IDE inh – inhibitors of human insulin-degrading enzyme in cells | inhibition, % at 5.59 µM | P14735 | 320,000 compounds, 0.41% hits | HEK cells, FAbetaB cleavage, fluorescence polarization | AID 434962;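 active = percent inhibition above the average of all tested compounds plus 3 SD, set per screening campaign, cut at about 16% in these data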;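 also: IDE supplied by intact live HEK cells; FP after avidin binding of uncleaved biotin substrate so inhibition keeps polarization high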
Target sequence (P14735 whole entry, looked up): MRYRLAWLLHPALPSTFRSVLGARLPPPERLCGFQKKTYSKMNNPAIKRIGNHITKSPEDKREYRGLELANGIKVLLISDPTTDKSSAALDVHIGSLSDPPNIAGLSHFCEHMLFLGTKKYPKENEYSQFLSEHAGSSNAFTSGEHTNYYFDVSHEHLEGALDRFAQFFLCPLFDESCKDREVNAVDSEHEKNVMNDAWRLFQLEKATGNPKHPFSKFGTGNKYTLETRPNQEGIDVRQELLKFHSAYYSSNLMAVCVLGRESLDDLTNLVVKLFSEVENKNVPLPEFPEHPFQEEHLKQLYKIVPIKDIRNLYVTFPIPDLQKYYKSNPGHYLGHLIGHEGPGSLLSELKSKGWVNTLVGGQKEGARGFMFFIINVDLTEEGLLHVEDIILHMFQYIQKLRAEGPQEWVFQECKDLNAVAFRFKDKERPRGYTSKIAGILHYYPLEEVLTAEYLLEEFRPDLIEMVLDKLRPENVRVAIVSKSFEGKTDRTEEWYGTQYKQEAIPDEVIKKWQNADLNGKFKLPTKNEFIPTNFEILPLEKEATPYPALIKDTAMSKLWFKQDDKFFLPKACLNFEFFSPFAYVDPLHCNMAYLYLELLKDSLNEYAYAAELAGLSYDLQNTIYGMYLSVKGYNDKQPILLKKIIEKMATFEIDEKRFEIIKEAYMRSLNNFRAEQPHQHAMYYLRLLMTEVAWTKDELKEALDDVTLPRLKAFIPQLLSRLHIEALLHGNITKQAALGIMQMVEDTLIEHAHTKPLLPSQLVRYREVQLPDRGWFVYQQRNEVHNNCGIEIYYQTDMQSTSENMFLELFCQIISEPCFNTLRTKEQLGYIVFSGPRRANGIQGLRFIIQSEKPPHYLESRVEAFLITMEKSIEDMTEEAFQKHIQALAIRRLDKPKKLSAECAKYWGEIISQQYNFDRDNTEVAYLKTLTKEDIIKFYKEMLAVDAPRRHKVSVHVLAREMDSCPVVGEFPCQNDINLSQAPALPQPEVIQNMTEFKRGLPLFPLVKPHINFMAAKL
CHT block – human CHT choline transport inhibition | CHT-expressing cells, membrane potential dye, choline response; stronger effect = lower value | Q9GZV3 | AID 488975 | 310,000 compounds, 0.86% hits | B-score at 10 µM;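 active = B-score over 3 SD under the library average, and starting fluorescence ratio not unusually high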;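 also: choline stimulus applied at its EC90 after an EC20 pre-addition; B-score computed on integrated fluorescence ratio after choline addition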
ANO1 block – mouse TMEM16A channel inhibition, primary screen. 310,000 compounds, 1.2% hits. normalized B-score (activity score, 25-100; higher = stronger inhibition) at 10 µM. Q8BHY3. HEK293 TMEM16A/YFP iodide influx fluorescence, ionomycin;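 active = ratio plate-corrected score three or more library SD toward inhibition, starting fluorescence score within five deviations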;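 also: score derived from kinetic fluorescence span divided by baseline fluorescence per well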
IDE act – boosts human insulin-degrading enzyme activity in HEK cells. FAbeta-B cleavage, fluorescence polarization; 0% vehicle, 100% cell-free pure enzyme wells. activation, % at 5.96 µM. 340,000 compounds, 0.073% hits. AID 493087;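 active = activation above the mean of all tested compounds plus 3 SD, set per screening campaign, cut at about 17% in these data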
TMEM16A act – mouse TMEM16A channel activation, primary screen | B-score at 10 µM | 340,000 compounds, 0.3% hits | Q8BHY3 | HEK293 TMEM16A/YFP-H148Q/I152L, iodide quench fluorescence; stronger effect = lower value;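 active = fluorescence-ratio B-score plate-corrected deviation score at least 3 library SD below zero, with starting fluorescence score within 5 deviations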;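 also: channel opened by trigger with iodide after compound preincubation; score built on the fluorescence ratio of max minus min over baseline; more negative score means more quench and so TMEM16A activation or potentiation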
TMEM16A reconf – reconfirmed blocker of mouse TMEM16A calcium-activated chloride channel | shares compounds with ANO1 block | HEK293 TMEM16A/YFP-H148Q, iodide quench fluorescence; ionomycin added to raise cell calcium | inhibition, % at 10 µM | 2,300 compounds, 39% hits | AID 652189;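 active = mean duplicate percent inhibition, scaled so buffer wells are 0 and the reference blocker 100, over three buffer SD above buffer mean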
HEK293 Ca mobil – counter-screen for TMEM16A inhibitors: effect on calcium mobilization. TMEM16A/YFP HEK293, Fluo4 calcium mobilization. 2,300 compounds, 2% hits. AID 652231. shares compounds with ANO1 block. calcium response (% of ionomycin), % at 10 µM;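 active = duplicate-averaged calcium signal over 20% of the ionomycin maximum, relative to buffer baseline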;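 also: each well's signal is peak minus trough fluorescence divided by its pre-addition baseline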
YFP-HEK293 quench – acts in parental YFP-HEK293 cells lacking TMEM16A, counter-screen. YFP ratio F(max-min)/F0 at 10 µM. 2,300 tested, under 10 active. iodide YFP quench, ionomycin. shares compounds with ANO1 block;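 active = yellow fluorescent protein signal ratio exceeding the buffer control mean by over 5 SD of those controls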;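 also: ratio is mean of duplicate wells from kinetic YFP trace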
ClC-1 rat inh – blocks the rat ClC-1 voltage-dependent chloride channel | AID 652236 | CHO ClC-1-YFP, iodide influx fluorescence quench; iodide control reads 0, buffer control 100 | ratio percent, % at 10 µM | 2,300 tested, under 10 active | shares compounds with ANO1 block;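 active = duplicate-mean ratio percent above the mean of iodide-only control wells, which defines zero, plus 5 of their SD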;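 also: higher percent means stronger block of ClC-1 iodide influx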
A number is an active result; n = inactive; x = no result given.

SMILES	CHT allo act	IDE inh	CHT block	ANO1 block	IDE act	TMEM16A act	TMEM16A reconf	HEK293 Ca mobil	YFP-HEK293 quench	ClC-1 rat inh
COCCCC1CCN(C(=O)C2CCC(=O)N(CC3CCCCC3)C2)CC1 (centres undefined)	n	x	n	n	n	n	x	x	x	x
CCCc1cc(C(=O)Nc2cccc(Cl)c2C)no1	n	n	n	25	n	n	n	n	n	n
COc1ccc(CC2(CO)CCN(Cc3cnc(-c4ccccc4C)nc3)CC2)cc1	n	n	n	25	n	n	n	n	n	n
Cc1cccc(-n2ncc3c(=O)[nH]c(SCC(=O)NCCC4=CCCCC4)nc32)c1	x	n	x	x	n	n	x	x	x	x
CCOC(=O)CN1C(=O)/C(=C/c2ccc(Cl)cc2)Oc2ccccc21	n	n	n	n	n	n	x	x	x	x
Cc1noc(NS(=O)(=O)c2ccc(NC(=O)c3ccc(Cl)c(S(=O)(=O)N(C)c4ccccc4)c3)cc2)c1C	x	x	x	x	n	n	x	x	x	x
COc1ccc(C2(c3ccc(OC)cc3)NC(=O)N(CC(=O)NC3(C#N)CCCCC3)C2=O)cc1	x	n	x	x	n	n	x	x	x	x
CC12CC3(C)CC(C)(C1)CC(C(=O)NC1=NCCS1)(C2)C3	n	n	n	25	n	n	n	n	n	n
CC(=O)c1ccc(N2CCN(S(=O)(=O)c3ccc4c(c3)CC(C)N4C(C)=O)CC2)cc1 (centres undefined)	n	n	n	25	n	n	26%	n	n	n
Clc1ccc(Cn2cnc3ccccc32)cc1	n	n	n	100	n	n	23%	n	n	n
NNC(=O)c1c(O)c2cccc3c2n(c1=O)CCC3	n	n	n	n	n	n	x	x	x	x
ON=C1CCCCCCCC1	x	x	x	x	n	n	x	x	x	x
N#Cc1nc(COc2ccc(Br)cc2)oc1N1CCN(Cc2ccccc2)CC1	x	x	x	x	n	n	x	x	x	x
COC(=O)N1CCN(c2ccc(C)cc2)C(C)C1 (centres undefined)	n	n	n	n	n	n	x	x	x	x
Cc1cc(CN2CCC(n3nccc3NC(=O)c3ccccc3C)CC2)n[nH]1	n	n	n	n	n	n	x	x	x	x
CC(Oc1ccccc1)C(=O)Nc1nnc(S(=O)(=O)Nc2ccccc2)s1 (centres undefined)	n	n	n	100	n	n	n	n	n	n
CCCC(CCC)C(=O)Nc1c[nH]c(=O)[nH]c1=O	n	n	n	100	n	n	n	n	n	n
CN1CCN(S(=O)(=O)c2cnccc2N2CCN(c3cccc(Cl)c3)CC2)CC1	n	n	n	n	n	n	x	x	x	x
COCCN(C(=O)Cn1nnc2ccccc21)C(C(=O)NC1CCCC1)c1ccc(OC)cc1OC (centres undefined)	n	n	n	n	n	n	x	x	x	x
CC(C)(C)OC(=O)C[C@H]1C/C=C\C[C@H](CC(=O)N(CCO)Cc2ccccc2)C(=O)N[C@@H](c2ccccc2)COC1=O	x	n	x	x	n	n	x	x	x	x
COc1ccccc1NS(=O)(=O)c1cc(C(=O)NCc2cccnc2)ccc1C	n	n	n	n	n	n	x	x	x	x
NC(N)=NN=C1CCCCCCCCCCC1	n	n	n	n	n	n	n	n	n	n
O=C(Nc1nnc(CSCc2ccc(Cl)cc2)s1)c1cccc([N+](=O)[O-])c1	n	n	n	25	n	n	n	n	n	n
CCCSc1oc(-c2ccco2)nc1S(=O)(=O)c1ccc(C)cc1	n	n	n	25	n	n	n	n	n	n
Fc1nc(F)c(F)c(NCCCNc2c(F)c(F)nc(F)c2F)c1F	n	n	n	100	n	n	52%	n	n	n
SMILES	CHT allo act	IDE inh	CHT block	ANO1 block	IDE act	TMEM16A act	TMEM16A reconf	HEK293 Ca mobil	YFP-HEK293 quench	ClC-1 rat inh
Cc1csc(SCC(=O)Nc2nc(-c3ccccc3)cs2)n1	n	n	n	100	n	n	n	n	n	n
Cc1ccc(NC(=O)CSCC(=O)NC2(C)CCS(=O)(=O)C2)cc1 (centres undefined)	x	n	x	x	n	n	x	x	x	x
CCN(CC)C(=O)CSc1nnc(COc2ccccc2)n1CC	n	n	n	25	n	n	n	n	n	n
Cc1cc(N2CCOCC2)ccc1/C=C1\SC(=O)N(C(C)C)C1=O	n	n	n	n	n	n	x	x	x	x
O=C(Cn1nc(C(F)(F)F)cc1C1CC1)Nc1ccccc1F	n	n	n	n	n	n	x	x	x	x
CCCc1cc(Nc2cccc(OC)c2)n2ncnc2n1	n	n	n	100	n	n	n	n	n	n
CCc1ccccc1OCC(=O)N1CCN(c2ncccn2)CC1	x	x	x	x	n	n	x	x	x	x
CCC1c2ccc(C)n2CCN1C(=O)Nc1cc(Cl)ccc1OC (centres undefined)	n	n	n	n	n	n	16%	n	n	n
COc1ccc(NC2CCCN(C(=O)c3ccccc3N3CCOCC3)C2)cc1OC (centres undefined)	n	n	n	n	n	n	x	x	x	x
O=C(CN1CCN(S(=O)(=O)N2CCCCC2)CC1)Nc1ccc(Br)cc1	n	n	n	n	n	n	x	x	x	x
Cc1noc(C)c1NC(=O)Nc1cccc2c1O[C@H](CN(C)S(=O)(=O)c1cccs1)[C@@H](C)CN([C@H](C)CO)C2=O	x	n	x	x	n	n	x	x	x	x
O=C(c1noc2c1CSc1ccccc1-2)N1CCN(c2ccc(Cl)cc2)CC1	n	n	n	25	n	n	n	n	n	n
CCc1ccccc1NC(=O)CCS(=O)(=O)c1ccc(Br)cc1	n	n	n	n	n	n	n	n	n	n
COCc1cc(C)nc2sc(C(=O)Nc3ccccc3OC)c(N)c12	n	n	n	n	n	n	x	x	x	x
Cc1ccc(S(=O)(=O)N/N=C/c2c[nH]c3ccccc23)cc1	n	n	n	25	n	n	28%	n	n	n
CC(c1ccco1)N(C(=O)CSc1ccc(Br)cc1)c1ccccn1 (centres undefined)	n	n	n	100	n	n	18%	n	n	n
CCC(C)NC(=O)C1CCC(CNS(=O)(=O)c2ccccc2)CC1 (centres undefined)	n	n	n	n	n	n	n	n	n	n
Cc1ccc(NS(=O)(=O)c2cccc(C(=O)Nc3cc(C)on3)c2)cc1	n	n	n	25	n	-5.28	n	n	n	n
O=C(CCNC(=O)OCC1c2ccccc2-c2ccccc21)NOCc1ccccc1	x	x	x	x	n	n	x	x	x	x

Bioassay records: PubChem, several laboratories
